Measured values as given in PubChem BioAssay AID1159580 (chemical genetic matrix, 2015).
Where “and” joins values, the source holds several entries; their conditions need not be identical. Identical values can stand only once. The campaign covered roughly 5,500 compounds. About 2,000 (36%) were called active. About 18% were inconclusive and are not listed. Cut-off read from the data, not from the text of the source: active = normalized growth mostly below about 0.91 (no sharp cut-off); inconclusive = no clear call, values can overlap the other calls; inactive = mostly above about 0.92. The list shows a part of the results.

Test: chemical genetic growth profiling, strain panel (AID 1159580);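 note: tested at 20 µM; growth read once vehicle control cultures reached saturation at 30 °C; 1 = growth at the plate median or of vehicle wells; lower values mean less growth of the strain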
Details: S. cerevisiae deletion strains, growth OD

Measured: normalized growth

N[C@@H](Cc1ccc(N(CCCl)CCCl)cc1)C(=O)O
inactive: locus YAL013W, strain DEP1, stronger effect = lower value 0.988 | locus YAL021C, strain ccr4, stronger effect = lower value 0.985 | locus YAL026C, strain drs2, stronger effect = lower value 0.997 | locus YAL030W, strain snc1, stronger effect = lower value 0.991 | locus YBL061C, strain skt5, stronger effect = lower value 0.987 | locus YBR009C, strain hhf1, stronger effect = lower value 0.985 | locus YBR021W, strain FUR4, stronger effect = lower value 1.05 | locus YBR023C, strain chs3, stronger effect = lower value 0.978 | locus YBR171W, strain sec66, stronger effect = lower value 0.98 | locus YBR229C, strain ROT2, stronger effect = lower value 0.947 | locus YBR231C, strain swc5, stronger effect = lower value 0.994 | locus YBR279W, strain paf1, stronger effect = lower value 0.988 | locus YCL011C, strain gbp2, stronger effect = lower value 0.971 | locus YCL016C, strain dcc1, stronger effect = lower value 0.968 | locus YCL029C, strain bik1, stronger effect = lower value 0.972 | locus YCL061C, strain MRC1, stronger effect = lower value 0.972 | locus YCL069W, strain vba3, stronger effect = lower value 0.984 | locus YCR088W, strain abp1, stronger effect = lower value 0.986 | locus YDL005C, strain med2, stronger effect = lower value 0.995 | locus YDL035C, strain GPR1, stronger effect = lower value 0.986 | locus YDL040C, strain nat1, stronger effect = lower value 0.985 | locus YDL074C, strain BRE1, stronger effect = lower value 0.977 | locus YDL101C, strain DUN1, stronger effect = lower value 0.972 | locus YDL134C, strain PPH21, stronger effect = lower value 0.987 | locus YDL192W, strain arf1, stronger effect = lower value 0.973 | locus YDR001C, strain nth1, stronger effect = lower value 0.978 | locus YDR069C, strain doa4, stronger effect = lower value 0.996 | locus YDR101C, strain arx1, stronger effect = lower value 0.983 | locus YDR137W, strain rgp1, stronger effect = lower value 0.964 | locus YDR150W, strain NUM1, stronger effect = lower value 0.974 | locus YDR159W, strain sac3, stronger effect = lower value 1.01 | locus YDR162C, strain NBP2, stronger effect = lower value 0.974 | locus YDR195W, strain ref2 0.975 | locus YDR297W, strain sur2, stronger effect = lower value 0.998 | locus YDR318W, strain mcm21, stronger effect = lower value 0.984 | locus YDR334W, strain swr1, stronger effect = lower value 0.966 | locus YDR335W, strain msn5, stronger effect = lower value 0.995 | locus YDR388W, stronger effect = lower value 0.984 | locus YDR392W, strain spt3, stronger effect = lower value 0.879 | locus YDR502C, strain sam2, stronger effect = lower value 0.971 | locus YEL003W, strain gim4, stronger effect = lower value 0.996 | locus YEL037C, strain rad23, stronger effect = lower value 0.973 | locus YEL061C, strain CIN8 (second series), stronger effect = lower value 0.978 | locus YEL061C, strain CIN8, stronger effect = lower value 0.982 | locus YER015W, strain faa2, stronger effect = lower value 0.995 | locus YER016W, strain bim1, stronger effect = lower value 1 | locus YER110C, stronger effect = lower value 0.977 | locus YER111C, strain swi4, stronger effect = lower value 0.967 | locus YER155C, strain BEM2 (second series), stronger effect = lower value 0.991 | locus YER155C, strain BEM2, stronger effect = lower value 0.979 | locus YER167W, strain BCK2, stronger effect = lower value 0.982 | locus YFR010W, strain ubp6, stronger effect = lower value 0.985 | locus YGL078C, strain dbp3, stronger effect = lower value 0.986 | locus YGL086W, strain mad1, stronger effect = lower value 0.983 | locus YGL167C, strain pmr1, stronger effect = lower value 0.987 | locus YGL173C, strain kem1, stronger effect = lower value 0.994 | locus YGL227W, strain vid30, stronger effect = lower value 0.995 | locus YGL240W, strain doc1, stronger effect = lower value 1.02 | locus YGL248W, strain PDE1, stronger effect = lower value 0.972 | locus YGL253W, strain hxk2, stronger effect = lower value 0.982 | locus YGR078C, strain PAC10, stronger effect = lower value 0.986 | locus YGR135W, strain pre9, stronger effect = lower value 0.962 | locus YGR229C, strain SMI1, stronger effect = lower value 0.974 | locus YGR252W, strain gcn5, stronger effect = lower value 1.02 | locus YHR013C, strain ard1, stronger effect = lower value 0.932 | locus YHR027C, strain rpn1, stronger effect = lower value 0.983 | locus YHR030C, strain SLT2, stronger effect = lower value 0.989 and 1.02 | locus YHR079C, strain IRE1 (second series), stronger effect = lower value 0.982 | locus YHR079C, strain IRE1, stronger effect = lower value 1.03 | locus YHR094C, strain hxt1, stronger effect = lower value 0.971 | locus YHR129C, strain ARP1, stronger effect = lower value 0.998 | locus YHR142W, strain chs7, stronger effect = lower value 0.941 | locus YHR200W, strain rpn10, stronger effect = lower value 0.97 | locus YIL066C, strain RNR3, stronger effect = lower value 0.983 | locus YIL073C, strain SPO22, stronger effect = lower value 0.963 | locus YIL125W, strain kgd1, stronger effect = lower value 0.979 | locus YIR030C, strain dcg1, stronger effect = lower value 0.981 | locus YJL092W, strain hpr5, stronger effect = lower value 0.979 | locus YJL095W, strain BCK1 (second series), stronger effect = lower value 0.984 | locus YJL095W, strain BCK1, stronger effect = lower value 1 and 1.02 | locus YJL115W, strain asf1, stronger effect = lower value 0.981 | locus YJL129C, strain trk1, stronger effect = lower value 0.969 | locus YJL134W, strain LCB3, stronger effect = lower value 0.981 | locus YJL154C, strain vps35, stronger effect = lower value 0.978 | locus YJL164C, strain tpk1, stronger effect = lower value 0.949 | locus YJL166W, strain qcr8, stronger effect = lower value 0.952 | locus YJL168C, strain set2, stronger effect = lower value 0.981 | locus YJL187C, strain SWE1 (second series), stronger effect = lower value 0.98 | locus YJL187C, strain SWE1, stronger effect = lower value 0.984 | locus YJR043C, strain POL32, stronger effect = lower value 0.989 | locus YJR066W, strain TOR1, stronger effect = lower value 0.959
